Assay results published in PubChem BioAssay (NCATS).
Records with an inconclusive call do not appear. Active and inactive are the calls of the source. Calls come from the whole dose curve.

What was measured:
[1] = Primary qHTS for inhibitors of SARS-S pseudo-typed particle cell entry (AID 1479145); note: nearly all actives have a fitted effect of over 45% in size
[2] = Primary qHTS for Huh7 cytotoxicity: counterscreen for inhibitors of MERS-S pseudotyped particle cell entry (AID 1479147)
[3] = Primary qHTS for inhibitors of MERS-S pseudo-typed particle cell entry (AID 1479149); note: nearly all actives have a fitted effect of over 60% in size
[4] = Primary qHTS for Vero E6 cytotoxicity: counterscreen for inhibitors of SARS-S pseudo-typed particle cell entry (AID 1479150)

Measured: Potency

CCc1cc(C(N)=S)ccn1
inactive: [1] | [2] | [3] | [4]

O=C(CO)[C@@H](O)[C@H](O)[C@@H](O)CO
inactive: [1] | [2] | [3] | [4]

O=C(O)CCC(=O)O
inactive: [1] | [2] | [3] | [4]

CCOC(=O)c1ccc(OCCN2C[C@H](O)[C@@H](O)[C@H](O)[C@H]2CO)cc1
inactive: [1] | [2] | [3] | [4]

CC(=O)OCC(=O)[C@@]1(OC(C)=O)[C@@H](C)C[C@H]2[C@@H]3C[C@H](F)C4=CC(=O)C=C[C@]4(C)[C@@]3(F)[C@@H](O)C[C@@]21C
inactive: [1] | [2] | [3] | [4]

O=C1O[C@H](CO)[C@@H](O)[C@H](O)[C@H]1O
inactive: [1] | [2] | [3] | [4]

O=c1[nH]c(=O)n([C@H]2C[C@H](O)[C@@H](CO)O2)cc1I
inactive: [1] | [2] | [3] | [4]

Cc1ccccc1OCC(O)CO (centres undefined)
inactive: [1] | [2] | [3] | [4]

CCCC(=O)O[C@]1(C(=O)COC(=O)CC)CC[C@H]2[C@@H]3CCC4=CC(=O)CC[C@]4(C)[C@H]3[C@@H](O)C[C@@]21C
inactive: [1] | [2] | [3] | [4]

O=C(O)Cc1sc(-c2ccccc2)nc1-c1ccc(Cl)cc1
inactive: [1] | [2] | [3] | [4]

N#C[C@H]1C[C@H]2C[C@@H]2N1C(=O)[C@@H](N)C12CC3CC(CC(O)(C3)C1)C2
inactive: [1] | [2] | [3] | [4]

NC(=O)c1ccc([N+](=O)[O-])cc1Cl
inactive: [1] | [2] | [3] | [4]

CC(C)OC(=O)OCOP(=O)(CO[C@H](C)Cn1cnc2c(N)ncnc21)OCOC(=O)OC(C)C
inactive: [1] | [2] | [3] | [4]

O=C(O)c1ccccc1Nc1cccc(C(F)(F)F)c1
inactive: [1] | [2] | [3] | [4]

COc1ccc(C2C(=O)c3ccccc3C2=O)cc1
inactive: [1] | [2] | [3] | [4]

NS(=O)(=O)c1cc(C2(O)NC(=O)c3ccccc32)ccc1Cl (centres undefined)
inactive: [1] | [2] | [3] | [4]

CS(=O)(=O)c1ccc([C@@H](O)[C@@H](CO)NC(=O)C(Cl)Cl)cc1
inactive: [1] | [2] | [3] | [4]

C[C@H]1C[C@@H]2[C@H]([C@@H](O)C[C@@]3(C)[C@H]2CC[C@]3(O)C(=O)CO)[C@@]2(C)C=CC(=O)C=C12
inactive: [1] | [2] | [3] | [4]

COC(=O)c1cc(Cl)ccc1NS(=O)(=O)C(F)(F)F
inactive: [1] | [2] | [3] | [4]

Cc1onc(-c2ccccc2)c1-c1ccc(S(N)(=O)=O)cc1
inactive: [1] | [2] | [3] | [4]

CC[N+](CC)(CC)CCOc1cccc(OCC[N+](CC)(CC)CC)c1OCC[N+](CC)(CC)CC
inactive: [1] | [2] | [3] | [4]

COc1ccc(O)cc1
inactive: [1] | [2] | [3] | [4]

Nc1ccc(S(=O)(=O)Nc2ccccn2)cc1
inactive: [1] | [2] | [3] | [4]

CCOc1cc(CC(=O)N[C@@H](CC(C)C)c2ccccc2N2CCCCC2)ccc1C(=O)O
inactive: [1] | [2] | [3] | [4]

CCC(C(=O)NC(=O)NC(C)=O)c1ccccc1 (centres undefined)
inactive: [1] | [2] | [3] | [4]

CCC1=C(C)CN(C(=O)NCCc2ccc(S(=O)(=O)NC(=O)NC3CCC(C)CC3)cc2)C1=O (centres undefined)
inactive: [1] | [2] | [3] | [4]

COc1cc(C(=O)NC2CCCNC2)cc(OC)c1OC (centres undefined)
inactive: [1] | [2] | [3] | [4]

O=c1[nH]cnc2[nH]ncc12
inactive: [1] | [2] | [3] | [4]

CC(C)(C)C(=O)Oc1ccc(S(=O)(=O)Nc2ccccc2C(=O)NCC(=O)O)cc1
inactive: [1] | [2] | [3] | [4]

S=c1nc[nH]c2nc[nH]c12
inactive: [1] | [2] | [3] | [4]

CCO/C([O-])=N/c1c[n+](N2CCOCC2)no1
inactive: [1] | [2] | [3] | [4]

COc1ccc2cc([C@H](C)C(=O)O)ccc2c1
inactive: [1] | [2] | [3] | [4]

COc1cc(NS(=O)(=O)c2ccc(N)cc2)nc(C)n1
inactive: [1] | [2] | [3] | [4]

Nc1ncnc2c1ncn2[C@@H]1O[C@H](CO)[C@@H](O)[C@H]1O
inactive: [1] | [2] | [3] | [4]

Cc1cccc(C)c1NC(=O)c1cc(S(N)(=O)=O)c(Cl)cc1O
inactive: [1] | [2] | [3] | [4]

C/C(=C(\CCO)SS/C(CCO)=C(\C)N(C=O)Cc1cnc(C)nc1N)N(C=O)Cc1cnc(C)nc1N
inactive: [1] | [2] | [3] | [4]

O=C(O)[C@H](O)c1ccccc1
inactive: [1] | [2] | [3] | [4]

CC(=O)Oc1cccc(O)c1
inactive: [1] | [2] | [3] | [4]

Nc1ccc(C(=O)O)cc1
inactive: [1] | [2] | [3] | [4]

C[C@@H](O)[C@H]1C(=O)N2C(C(=O)O)=C(SCCN=CN)C[C@H]12
inactive: [1] | [2] | [3] | [4]

CC(=O)N(CC(O)CO)c1c(I)c(C(=O)NCCO)c(I)c(C(=O)NCC(O)CO)c1I (centres undefined)
inactive: [1] | [2] | [3] | [4]

c1ccc2c(CC3=NCCN3)cccc2c1
inactive: [1] | [2] | [3] | [4]

CCN(CC)CCNC(=O)c1ccc(N)cc1
inactive: [1] | [2] | [3] | [4]

Cc1cccn2c(=O)c(-c3nnn[nH]3)cnc12
inactive: [1] | [2] | [3] | [4]

C[C@@H](CN1CC(=O)NC(=O)C1)N1CC(=O)NC(=O)C1
inactive: [1] | [2] | [3] | [4]

CCn1ccc(NS(=O)(=O)c2ccc(N)cc2)nc1=O
inactive: [1] | [2] | [3] | [4]
